Experimental data from the supplement of paper PMC12494721.
Counter-ions that a name gives are not always drawn.

Legend:
Details in all cases: incubation time: 27 h, anaerobic, 37 °C;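 for the amine columns active = adjusted P below 0.05 in both replicates with a change the same way and a mean fold change under 0.8 or over 1.25; inactive = the rest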
[1] = system: Clostridium sporogenes DSM 1664; experiment: growth (OD595) fold change vs plate DMSO controls (fold change (ratio)); higher = more growth
In short: (§1)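 Growth is calculated as fold change against the median of the DMSO control wells on each plate. Readings at 595 nm from anaerobic mGAM cultures (96-well, 27 h, 37 °C) were blank-subtracted, background-corrected with 20 µM compound solutions in water, and converted to OD by a calibration factor of 5. Fold changes above 1.5 were recorded as NA, and results are means of 2 biological replicates.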

Escherichia coli IAI1 [2] = experiment: as above
In short: as §1

[3] = system: Klebsiella aerogenes DSM 30053; experiment: as above
In short: as §1

[4] = system: Ruminococcus gnavus DSM 108212; experiment: as above
In short: as §1

[5] = system: Klebsiella aerogenes DSM 30053; experiment: fold change of Histamine concentration vs plate DMSO controls (fold change (ratio)); higher = more amine produced, active = hit call of the paper (significant change in both replicates, either direction)
In short: (§2)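 Anaerobic mGAM cultures of four gut bacterial strains were grown at 37 °C for 27 h in 80 µL wells, starting at OD 0.1 before 1:1 dilution. Compounds were at 20 µM final (sweeteners 50 µM). Whole cultures were extracted with cold acetonitrile/methanol containing 0.1% formic acid and centrifuged. Amines were quantified by LC–triple-quadrupole MS (dynamic MRM) against external calibration curves and drift-corrected within batch. Each value is the fold change versus plate DMSO controls, averaged over 2 biological replicates.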

[6] = system: Clostridium sporogenes DSM 1664; experiment: fold change of Tryptamine concentration vs plate DMSO controls (fold change (ratio)); higher = more amine produced, active = hit call of the paper (significant change in both replicates, either direction)
In short: as §2

[7] = system: Ruminococcus gnavus DSM 108212; experiment: as above
In short: as §2

Escherichia coli IAI1 [8] = experiment: fold change of Putrescine concentration vs plate DMSO controls (fold change (ratio)); higher = more amine produced, active = hit call of the paper (significant change in both replicates, either direction)
In short: as §2

[9] = system: Klebsiella aerogenes DSM 30053; experiment: as above
In short: as §2

Escherichia coli IAI1 [10] = experiment: fold change of Cadaverine concentration vs plate DMSO controls (fold change (ratio)); higher = more amine produced, active = hit call of the paper (significant change in both replicates, either direction)
In short: as §2

[11] = system: Klebsiella aerogenes DSM 30053; experiment: as above
In short: as §2

[12] = system: Ruminococcus gnavus DSM 108212; experiment: fold change of 2-Phenylethylamine concentration vs plate DMSO controls (fold change (ratio)); higher = more amine produced, active = hit call of the paper (significant change in both replicates, either direction)
In short: as §2

SMILES	growth [1]	growth (Escherichia coli IAI1 [2])	growth [3]	growth [4]	fold change of Histamine concentration [5]	fold change of Tryptamine concentration [6]	fold change of Tryptamine concentration [7]	fold change of Putrescine concentration (Escherichia coli IAI1 [8])	fold change of Putrescine concentration [9]	fold change of Cadaverine concentration (Escherichia coli IAI1 [10])	fold change of Cadaverine concentration [11]	fold change of 2-Phenylethylamine concentration [12]
O=C(O)CNC(=O)C(CS)Cc1ccccc1 (stereo not drawn) [Thiorphan] (20 µM)	1.06	1.02	1.05	0.855	0.964 (inactive)	1.22 (inactive)	1.04 (inactive)	0.969 (inactive)	0.983 (inactive)	0.956 (inactive)	1.02 (inactive)	1.02 (inactive)
CCCN(CCC)S(=O)(=O)c1ccc(C(=O)O)cc1 [Probenecid] (20 µM)	1.04	1.02	1.17	1.09	0.92 (inactive)	0.999 (inactive)	1 (inactive)	0.984 (inactive)	1 (inactive)	1.04 (inactive)	1.02 (inactive)	1.02 (inactive)
CNCCC=C1c2ccccc2CCc2ccccc21 [Nortriptyline hydrochloride] (20 µM)	1.11	0.972	0.974	1.28	1.09 (inactive)	1.06 (inactive)	0.993 (inactive)	0.975 (inactive)	1.02 (inactive)	1.04 (inactive)	0.989 (inactive)	1.03 (inactive)
CC1(C)S[C@@H]2[C@H](NC(=O)C3(N)CCCCC3)C(=O)N2[C@H]1C(=O)O [Cyclacillin] (20 µM)	0	1	1.02	0.0834	0.87 (inactive)	0.0132 (active)	0.0795 (active)	0.887 (inactive)	0.993 (inactive)	1.36 (active)	1 (inactive)	0.0578 (active)
C[C@H](CCC(=O)O)[C@H]1CC[C@H]2[C@@H]3[C@H](O)C[C@@H]4C[C@H](O)CC[C@]4(C)[C@H]3CC[C@]12C [Chenodiol] (20 µM)	1.06	0.995	1.02	1.01	1 (inactive)	1.03 (inactive)	1.03 (inactive)	1 (inactive)	0.999 (inactive)	1.04 (inactive)	1.02 (inactive)	0.994 (inactive)
Cc1cc(-n2c(=O)[nH]c(=O)n(C)c2=O)ccc1Oc1ccc(SC(F)(F)F)cc1 [Toltrazuril] (20 µM)	1.1	0.997	1.05	1.09	0.976 (inactive)	0.941 (inactive)	0.792 (inactive)	1.01 (inactive)	1 (inactive)	1.08 (inactive)	1.01 (inactive)	0.81 (inactive)
COCCCOc1cc(C[C@@H](C[C@H](N)[C@@H](O)C[C@H](C(=O)NCC(C)(C)C(N)=O)C(C)C)C(C)C)ccc1OC [Aliskiren hemifumarate] (20 µM)	1.02	0.992	1	0.808	1.06 (inactive)	1 (inactive)	1.04 (inactive)	1 (inactive)	1.02 (inactive)	1 (inactive)	0.987 (inactive)	1.05 (inactive)
CCn1nc(C(=O)O)c(=O)c2cc3c(cc21)OCO3 [Cinoxacin] (20 µM)	0.547	0.0392	0.544	1.06	0.506 (active)	0.724 (active)	1 (inactive)	0.749 (inactive)	1.06 (inactive)	1.61 (active)	1.01 (inactive)	1 (inactive)
CC(N/C(=N\C#N)Nc1ccncc1)C(C)(C)C (stereo not drawn) [Pinacidil monohydrate] (20 µM)	0.925	1	0.98	1.13	1.08 (inactive)	0.982 (inactive)	1.09 (inactive)	1 (inactive)	1 (inactive)	1.04 (inactive)	0.981 (inactive)	1.1 (inactive)
CC(C)Cc1ccc(CC(=O)O)cc1 [Ibufenac] (20 µM)	1.08	1.1	1.06	1.24	0.908 (inactive)	1.04 (inactive)	1 (inactive)	1.06 (inactive)	1.01 (inactive)	0.994 (inactive)	1.01 (inactive)	0.976 (inactive)
CCN(CC)CCNC(=O)c1cc(S(C)(=O)=O)ccc1OC [Tiapride hydrochloride] (20 µM)	0.729	0.484	0.715	0.09	0.997 (inactive)	0.999 (inactive)	1 (inactive)	1.01 (inactive)	0.992 (inactive)	1.03 (inactive)	1 (inactive)	0.956 (inactive)
CCN(CC)CC(=O)Nc1c(C)cccc1C [Lidocaine hydrochloride] (20 µM)	0.845	0.973	0.979	0.66	1.08 (inactive)	1.01 (inactive)	1.01 (inactive)	0.95 (inactive)	1.01 (inactive)	0.975 (inactive)	0.988 (inactive)	1.05 (inactive)
CN(C)CCC=C1c2ccccc2COc2ccccc21 [Doxepin hydrochloride] (20 µM)	1.04	0.995	0.978	0.833	0.999 (inactive)	0.959 (inactive)	0.977 (inactive)	1.03 (inactive)	1 (inactive)	0.919 (inactive)	1 (inactive)	0.921 (inactive)
Nc1ccc(S(=O)(=O)c2ccc(N)cc2)cc1 [Dapsone] (20 µM)	1.06	1.02	0.979	1.2	0.967 (inactive)	1.03 (inactive)	0.982 (inactive)	1.04 (inactive)	0.981 (inactive)	1.02 (inactive)	1 (inactive)	1.04 (inactive)
CC1(C)S[C@@H]2[C@H](NC(=O)[C@H](NC(=O)N3CCNC3=O)c3ccccc3)C(=O)N2[C@H]1C(=O)O [Azlocillin sodium salt] (20 µM)	0	0.726	1.16	0	0.875 (inactive)	0.0279 (active)	0.0374 (active)	0.965 (inactive)	1.07 (inactive)	1.87 (active)	1.02 (inactive)	0.0385 (active)
OC(CCN1CCCCC1)(c1ccccc1)c1ccccc1 [Pridinol methanesulfonate salt] (20 µM)	1.18	0.97	0.996	1.02	1.05 (inactive)	1.03 (inactive)	1.05 (inactive)	1.21 (inactive)	0.996 (inactive)	0.368 (active)	0.997 (inactive)	1.04 (inactive)
CC=CC(=O)N(CC)c1ccccc1C [Crotamiton] (20 µM)	0.871	1.05	1.01	1.07	1.06 (inactive)	1.01 (inactive)	1.07 (inactive)	1.02 (inactive)	1.01 (inactive)	0.967 (inactive)	1.01 (inactive)	1.12 (inactive)
CN1CCC(=C2c3ccccc3CCc3sccc32)CC1 [Pizotifen malate] (20 µM)	1.3	1.03	0.982	0.963	1.06 (inactive)	1.01 (inactive)	0.924 (inactive)	1 (inactive)	1.01 (inactive)	1.04 (inactive)	0.994 (inactive)	0.987 (inactive)
NC(=O)N1c2ccccc2CC(=O)c2ccccc21 [Oxcarbazepine] (20 µM)	0.964	1.01	0.977	1	1.07 (inactive)	0.996 (inactive)	1.02 (inactive)	1 (inactive)	1.01 (inactive)	1.02 (inactive)	0.994 (inactive)	1.01 (inactive)
CCOc1ccc2c(c1)C(C)=CC(C)(C)N2 [Ethoxyquin] (20 µM)	0.801	1	1.01	1.22	1.07 (inactive)	1.06 (inactive)	0.854 (inactive)	1 (inactive)	1.01 (inactive)	0.994 (inactive)	0.986 (inactive)	0.807 (inactive)
Oc1ccc(OCc2ccccc2)cc1 [Monobenzone] (20 µM)	1.21	0.897	1.11	1.03	0.974 (inactive)	1.02 (inactive)	0.872 (inactive)	0.884 (inactive)	1.01 (inactive)	0.978 (inactive)	0.996 (inactive)	0.828 (inactive)
Cn1ccnc1S [Methimazole] (20 µM)	1.17	1.11	0.998	1.13	1.04 (inactive)	0.989 (inactive)	0.998 (inactive)	1.17 (inactive)	1 (inactive)	0.976 (inactive)	0.984 (inactive)	0.993 (inactive)
CN1CCN(C2=Nc3cc(Cl)ccc3Nc3ccccc32)CC1 [Clozapine] (20 µM)	1.01	0.997	0.984	0.688	1.01 (inactive)	1.02 (inactive)	0.947 (inactive)	1.02 (inactive)	0.989 (inactive)	0.889 (inactive)	1 (inactive)	0.92 (inactive)
CC1(C)S[C@@H]2[C@H](NC(=O)Cc3ccccc3)C(=O)N2[C@H]1C(=O)O [Benzylpenicillin sodium] (20 µM)	0	1.19	1.1	0	1.06 (inactive)	0.05 (active)	0.0412 (active)	1.09 (inactive)	1.04 (inactive)	1.56 (active)	1.03 (inactive)	0.0471 (active)
